Bioassay records as filed in PubChem BioAssay.
This is a sample that favours compounds with a hit; in the whole collection about 2.8% have one here.
KDM5B inh: KDM5B demethylase inhibition | Q9UGL1 | KDM5B demethylase, FDH-coupled NADH fluorescence (FDH is formaldehyde dehydrogenase) | Potency, µM (titrated, usually from 57.7 µM), actives largely listed as inhibitors | 2.6% of 220,000 active | AID 1347165; also: potency is read from the fitted curve at half-maximal effect; 0% is about no effect; nearly all actives have a fitted effect of over 70% in size
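Measured: NADH fluorescence change, 30 min, RT. System: KDM5BΔAP 200 nM final, H3K4me3 peptide, α-KG, Fe(II), ascorbate, NAD⁺ plus FDH, pH 7.5 HEPES. Compounds: titrated, 10 min pre-incubation with enzyme.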
SNCA expr inhib: inhibitors of alpha-synuclein (SNCA) gene expression | Potency, µM (highest dose often 57.2 µM), without a hit: at the highest dose activity change, negative = inhibition, actives largely listed as inhibitors | HEK-293 SNCA-luciferase knock-in, luminescence, 24 h | AID 1671194 | 0.17% of 140,000 active;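 also: potency is read from the fitted curve at half-maximal effect; plate controls were DMSO cells for no effect and cell-free wells for full effect; nearly all actives have a fitted effect of over 45% in size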
SNCA viab count: counter-screen for SNCA expression inhibitors: cell viability; HEK-293-SNCA-luc viability, GF-AFC fluorescence, 24 h; Potency, µM (top dose mostly 57.1 µM), inactives show top-dose activity change, negative = cytotoxicity, hits mostly cytotoxic; 0.12% of 150,000 active;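 also: potency is read from the fitted curve at half-maximal effect; 0% = DMSO-treated cells and -100% = medium-only wells without cells; nearly all actives have a fitted effect of over 30% in size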
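HEK-293-SNCA-luc cells (1500/well) plated 24 h, then exposed 24 h to a dilution series; GF-AFC added 30 min at 37C, fluorescence 405/540 nm; normalised to medium-only and DMSO wells, Hill fit.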
IP6K1 inhibitor: IP6K1 kinase inhibition; AID 1645851; activity change, % (series mostly up to about 58 µM); IP6K1 kinase, ADP-Glo luminescence, 2 h; active compounds read low; 0.81% of 140,000 active; in the data active = activity change below about -25%; also: % is scaled to controls: 0 for no effect and ±100 for the full control effect
Target sequence (Q92551 whole entry, looked up): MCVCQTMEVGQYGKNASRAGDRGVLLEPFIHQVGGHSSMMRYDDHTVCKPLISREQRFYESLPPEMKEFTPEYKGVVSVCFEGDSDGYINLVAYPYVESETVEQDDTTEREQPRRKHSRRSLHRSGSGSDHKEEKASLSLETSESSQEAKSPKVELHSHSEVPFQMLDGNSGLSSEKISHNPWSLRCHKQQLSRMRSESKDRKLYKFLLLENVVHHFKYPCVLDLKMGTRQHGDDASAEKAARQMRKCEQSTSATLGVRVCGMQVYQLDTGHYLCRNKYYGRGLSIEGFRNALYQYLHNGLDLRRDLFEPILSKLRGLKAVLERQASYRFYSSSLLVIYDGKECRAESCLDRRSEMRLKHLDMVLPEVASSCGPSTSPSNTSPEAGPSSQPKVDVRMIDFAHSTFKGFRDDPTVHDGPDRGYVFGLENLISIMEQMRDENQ
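ADP-Glo luminescence measures ADP made by human IP6K1 during a 2 h RT reaction with ATP/IP6 (mix at 1.3 mM/130 uM); top library doses 57.5 and 19.1 uM final.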
The depositor's hits bear a star; i = inactive; ? = inconclusive; / = no result shown; [ ] = dose if it differs, or a comment. Unless noted, calls follow the shape of the dose curve; as a rule, active = well fitted curve in the direction sought with a large enough effect; inconclusive = small, poorly fitted or top-dose-only effect, or another doubt; inactive = no such curve, though single readings can be large; an effect the other way counts as inactive or inconclusive.

SMILES	KDM5B inh	SNCA expr inhib	SNCA viab count	IP6K1 inhibitor
COc1ccc(CNC(=O)c2cc3cn(C(C)C)cc3s2)cc1	?	-24%	-5%	-5
Cc1cccc(NC(=O)c2nc(S(C)(=O)=O)ncc2Cl)c1	?	?	20µM*	-10
O=C(c1cc(Br)cn2ccnc12)N1CCN(c2ncccn2)CC1	?	20%	-6%	-6
Cc1cccc(CNc2ncncc2-c2nc(-c3ccccc3)no2)c1	?	5%	4%	-1
Cc1ccnc(N/C=C(/Cl)C(=O)C(F)(F)F)c1	i	/	/	/
Cc1oc2c(c1C(=O)NCc1cccnc1)CN(Cc1ccc(F)cc1)CC2	i	-3%	-21%	7
O=C(NCCc1ccc(Cl)cc1)c1nc(-c2cccc(C(F)(F)F)c2)c2cnccn12	32µM*	?	-1%	0
CN(c1cc(=O)c2ccnc(N3CCOCC3)c2o1)C1CCOCC1	?	-1%[87.6 µM]	-6%[87.6 µM]	-17
Cc1nc(NCCN2CCCC(C(N)=O)C2)c2cccnc2n1 (centres undefined)	25µM*	-2%	-16%	4
Cc1ccc(Nc2ccnc(N3CCC(C(=O)NCc4ccc5c(c4)OCO5)CC3)n2)cc1	/	1%	-5%[12.5 µM]	-8
O=C(CCC1CCN(c2cc(NC3CC3)ncn2)CC1)NCc1ccc(F)cc1	i	?	5%	17
COc1ccc2c(c1C)CCC/C2=N\OC(=O)c1ccccc1F	i	/	/	/
CC(C)Nc1nnc(SCc2nc(-c3ccc(F)cc3)no2)s1	i	/	/	/
Cc1ccc(C(=O)NC2CCN(c3cc(-c4cccs4)[nH]n3)C2)cc1F (centres undefined)	4µM*	-12%	?	1
Cc1ccc(Nc2ccnc(N3CCCC(C(=O)NCC4CCCCCC4)C3)n2)cc1 (centres undefined)	/	?	4%[12.5 µM]	-11
COc1ccc(CC(=O)NC2CCCN(Cc3cccc(-c4ccc(C)c(Cl)c4)c3)C2)cc1 (centres undefined)	/	/	/	-4
CCNc1c(NC(=O)c2cc(Cl)ccc2OC)c(=O)oc2ccccc12	i	/	/	/
CS(=O)(=O)c1ccc(CN2CCC[C@H]2c2nc(-c3ccnc(N4CCC(C(N)=O)CC4)c3)no2)cc1	28µM*	-6%	1%	-3
O=C(NCc1cccs1)C1CCN(c2nccc(Nc3ccccc3Cl)n2)CC1	/	-8%	0%	4
c1cc(-c2cc3c(ccn3Cc3ccncc3)c(N3CCOCC3)n2)c2cc[nH]c2c1	20µM*	-9%[87.6 µM]	-28%[87.6 µM]	-2
CN1CCC2(C1)CN(CC1CC1)c1ccc(C(=O)NCCOc3ccccc3)cc12 (centres undefined)	?	-16%[87.6 µM]	-26%[87.6 µM]	3
O=C(NCc1cccs1)C1CCN(c2nc3ncccc3o2)CC1	32µM*	12%[87.6 µM]	7%[87.6 µM]	-1
Cc1ccc(-c2ccc3nnc(CNC(=O)c4cc(Cl)ccc4F)n3n2)cc1	28µM*	-9%	-8%	-1
CN(C)CCCOCC1(C)COc2ccc(C(=O)Nc3cccc(Cl)c3)cc2N1 (centres undefined)	32µM*	64%[87.6 µM]	2%[87.6 µM]	-1
CCCOCCCNC(=O)c1c(C)noc1-c1ccc2c(c1)OCO2	28µM*	-11%	-5%	10
SMILES	KDM5B inh	SNCA expr inhib	SNCA viab count	IP6K1 inhibitor
O=C(C1CC1)N1CCCN(c2nc3ncccc3o2)CC1	?	80%[87.6 µM]	1%[87.6 µM]	-2
COc1ccc(CCc2nc3nccc(-c4cccc(OC)c4)n3n2)cc1	18µM*	-24%	2%	1
CCc1noc(-c2ccn3c(CNC(=O)CCc4cccc(OC)c4)nnc3c2)n1	28µM*	3%	2%	7
Cc1ccc(-c2c(C(=O)NCCc3ccc(Cl)cc3)nc3sccn23)cc1	/	-7%	-9%	11
c1cncc(-c2ccnc(NCCc3noc(C4CCCC4)n3)n2)c1	32µM*	-11%	-1%	40
CN(C)c1ccc(-c2nnc([C@H]3CCN(CC4CCCCC4)C3)o2)cc1	32µM*	-4%[87.6 µM]	0%[87.6 µM]	3
O=C(C1CCCN(c2nc3ncccc3o2)C1)N1CCCC1 (centres undefined)	25µM*	-11%[87.6 µM]	-8%[87.6 µM]	11
CN(Cc1ccccc1)C(=O)c1ccnc(-c2nnc3ccc(N(C)c4ccccc4)nn23)c1	i	1%	-10%	-3
O=C(NCCc1noc(-c2ccccc2)n1)C1NCCc2[nH]cnc21 (centres undefined)	35µM*	5%	-14%	18
O=C(NCC1CC1)c1cc(-c2cccc(C(F)(F)F)c2)c2cccn2n1	/	?	-20%	-8
C=CCn1cc2c3c(cccc31)[C@H](CC(C)C)N[C@H](C(=O)N1CCN(C)CC1)C2	22µM*	-18%[87.6 µM]	-10%[87.6 µM]	12
O=C(Nc1cc(-n2cnnn2)ccc1Cl)c1ccncc1	i	/	/	/
CC(C)n1cnnc1-c1nn(C)c2c1CN(C(=O)Cc1c[nH]c3ccccc13)CC2	20µM*	6%	6%	-7
COc1ccc(-c2cc(C(=O)NC3CC3)c3c(C4CCCN4)nn(C)c3n2)cc1 (centres undefined)	?	-5%	2%	1
Cc1cccc(NC(=O)c2cc3n(n2)CC(c2ccc4c(c2)OCO4)OC3)c1 (centres undefined)	?	-9%	6%	-8
O=C(Cc1cccc(F)c1)N1CCC2(CC1)CN(c1ncccn1)CC2CO (centres undefined)	22µM*	-17%	6%	23
O=[S+]([O-])(c1cccc(C(F)(F)F)c1)N1CCCN(c2ccc3nnc(-c4ccccc4)n3n2)CC1	/	/	/	-3
COc1cccc(-c2ccc(CN3CCCC(NC(=O)c4cccc(Cl)c4)C3)cc2)c1 (centres undefined)	/	?	-29%	4
COc1cc(-c2cn(C)c(=O)n3cc(COc4ccnn4C)nc23)ccn1	35µM*	17%[87.6 µM]	-7%[87.6 µM]	0
CCOc1ccccc1C(=O)NC(C)C(=O)N1CCN(c2ccccn2)CC1 (centres undefined)	22µM*	?	8%	1
COc1cc(C(=O)Nc2ccccc2)cc2c1OCCO2	i	/	/	/
COc1ccc2cc(C(=O)N3CCc4n[nH]c(=O)n4CC3)[nH]c2c1	?	50%	-10%	-6
COCc1ncc(C)n1CCNC(=O)c1ccc(C)[nH]c1=O	22µM*	16%	-2%	-16
Cc1cccc(C)c1Nc1c(-c2ccccc2Cl)nc2cnccn12	?	-28%	?	-7
O=C1CC(c2noc(-c3ccc(-c4ccccc4)cc3)n2)CN1c1ccc(F)cc1 (centres undefined)	32µM*	-29%	5%	-11
SMILES	KDM5B inh	SNCA expr inhib	SNCA viab count	IP6K1 inhibitor
Cc1cn2nc(C(=O)N3CCN(c4ccccn4)CC3)cc2c(N2CCCC2)n1	25µM*	-1%	?	3
COc1cccc(-c2cc3c(=O)n(CCNC(=O)c4ccc5cc[nH]c5c4)ccn3n2)c1	35µM*	8%	-2%	-16
O=C(c1cc(Br)cn2ccnc12)N1CCCC1	35µM*	-22%[87.6 µM]	4%[87.6 µM]	-18
CN1CCOc2c(C(=O)NCc3cnn(C)c3)cc(-c3ccccc3O)cc21	28µM*	10%[87.6 µM]	-9%[87.6 µM]	-15
C#CCNC(=O)c1nc(-c2cccnc2)c2cnccn12	i	8%[87.6 µM]	11%[87.6 µM]	12
Cc1ccc(CN2CCCn3nc(C)c(-c4ccccc4-c4ccccc4)c32)o1	35µM*	?	-14%[87.6 µM]	7
